Test results as given in PubChem BioAssay AID652104 (National Center for Advancing Translational Sciences (NCATS), 2013).
In all, about 410,000 compounds went through this assay and about 7,200 (1.8%) were called active. Not shown: some 7% with an inconclusive outcome. The entries come from a sample that favours actives as a whole. Unmarked numbers belong to inactive results. Calls come from the whole dose curve; as a rule, active = well fitted activation curve with a large enough effect; inconclusive = small, poorly fitted or top-dose-only effect, or another doubt; inactive = no such curve, though single readings can be large or run the other way.

Test: qHTS of TDP-43 Inhibitors; note: nearly all actives have a fitted effect of over 50% in size; for growth rescue (activation): % of control where 0% means no effect
Settings: TDP-43 expressing yeast growth rescue, BacTiter-Glo, 24 h; series mostly up to 46.1 µM; growth rescue (activation): at the top concentration
Text: The goal of this project is to identify new chemical probes capable of reversing the toxicity associated with TDP-43 which is associated with frontotemporal lobar degeneration and amyotrophic lateral sclerosis. These compounds will provide a complementary approach to deciphering the tangled mechanisms of toxicity and protection that we have uncovered through genome-wide genetic screens and are beginning to uncover in a large-scale proteomics analysis with mass spectroscopy.
To this end, a miniaturized assay was developed to be screened against the Molecular Libraries Small Molecule Repository (MLSMR) to discover TDP-43 inhibitors. Please note that in the set-up this yeast-based assay compounds that inhibit as TDP-43, have a read-out as activators.
NIH Chemical Genomics Center [NCGC]
NIH Molecular Libraries Probe Centers Network [MLPCN]
Assay Submitter (PI): Susan Lindquist, Whitehead Institute/MIT
Dispense 2.5 microL yeast galactose medium per 1536-well plate, pin compound, dispense 2.5 microL TDP-43 expressing yeast in galactose medium at OD600=0.02 (pregrown in raffinose medium to mid-log phase) per well, incubate for 24 hr at 30 deg C, and cell growth will be measured using 5 microL of Bactiter/Glo reagent to entire plate and read using Luminescence Protocol in ViewLux.
Potency is the fitted concentration of half-maximal effect.

Row | Compound | growth rescue (activation) | Potency
1 | CCCc1nc2c3ccccc3ccn2c1Cc1ccccc1C(F)(F)F | -67.8% | –
2 | CCCCc1nn2c(=O)cc(COC(=O)c3ccc(NC(=O)c4ccccc4C)cc3)nc2s1 | 6.4% | –
3 | CCCc1c(C(=O)O)cnn1-c1ccc(Cl)cc1 | – | 20 µM (active)
4 | CC1CC(=O)Nc2ccccc2N1S(=O)(=O)c1cccs1 (stereo unspecified) | -21.7% | –
5 | CCCCn1c(=S)[nH]c2ccccc2c1=O | – | 14.1 µM (active)
6 | CCOC(=O)c1c(NC(=O)COc2cc(C)ccc2C(C)C)sc(C)c1C | 8.05% | –
7 | COc1cccc(-c2nnc3n(CCc4ccccc4)c(=O)c4ccccc4n23)c1O | 8.42% | –
8 | CC(=O)c1ccc(NC(=O)CSc2nnc(NC(=O)Nc3ccccc3)s2)cc1 | 0% | –
9 | COCCNc1cc(-c2ccccc2)nc2cc(-c3cccc(F)c3)nn12 | – | 3.16 µM (active)
10 | CCCC(=O)N1CCC1(C)C(=O)NS(=O)(=O)c1ccc(Cl)cc1 (stereo unspecified) | 20.4% | –
11 | Cc1oc2cc([N+](=O)[O-])c(O)c([N+](=O)[O-])c2c1C(=O)c1ccc(Br)cc1 | -43.2% [at 9.22 µM] | –
12 | O=C(Oc1ccc(F)cc1)N1CCOCC1 | -18.8% | –
13 | O=C(N/N=C\C1CC=CCC1)c1ccc(Br)o1 (stereo unspecified) | 11.6% | –
14 | CCc1ccc(NC(=O)CN2CCSc3ccc(S(=O)(=O)N4CCCC4)cc32)cc1 | 15.8% | –
15 | C/C(Cc1ccccc1)=N\NC(=O)CNC(=O)c1ccc2c(c1)OCCO2 | 5.25% | –
16 | Cc1cccc(NC(=O)Cn2c(=O)n(CCC(C)C)c(=O)c3cccnc32)c1 | -4.57% | –
17 | COc1ccccc1N1CCN(Cc2ccc(OC)c3ccccc23)CC1 | -3.99% | –
18 | CCOC(=O)c1c(NC(=O)c2cc(CC)on2)sc(C(C)=O)c1C | 18.1% | –
19 | CCOc1ccc(NC(=O)Cn2c(C)ccc(C#N)c2=O)cc1 | -1.23% | –
20 | CCc1ccc(NC(=O)c2nn(-c3ccc(C)cc3)c(=O)n(C)c2=O)cc1 | 19% [at 9.22 µM] | –
21 | COc1ccccc1-c1cc(C(F)(F)F)nc(S(=O)(=O)CCCC(=O)Nc2ccc(F)cc2F)n1 | – | 14.1 µM (active)
22 | CCCCN1C(=O)c2[nH]nc(-c3ccccc3O)c2C1c1cccc(OCc2ccccc2)c1 (stereo unspecified) | 0% | –
23 | Cc1c(NC(=O)Cc2ccccc2)cccc1-c1nc2cccnc2s1 | 22.3% | –
24 | CC1C(=O)N(Cc2cn(Cc3ccco3)nn2)CCS(=O)(=O)N1Cc1ccc(-c2cccc(CO)c2)cc1 (stereo unspecified) | 19.9% | –

Row | Compound | growth rescue (activation) | Potency
25 | CC(C)OC(=O)c1ccc(COc2ccc3ccc(=O)oc3c2)o1 | – | 11.2 µM (active)
26 | Cc1cc(C)cc(NC(=O)Cn2nc(N3CCN(c4ccccc4)CC3)ccc2=O)c1 | 20.2% | –
27 | O=C(c1cc(-c2ccc(O)cc2)on1)N1CCCc2ccccc21 | – | 12.6 µM (active)
28 | Cc1ccc(-n2cnc3cc(C(=O)NCCC4=CCCCC4)ccc32)cc1Cl | 7.7% | –
29 | COc1cn(CC(=O)Nc2cccc(C)c2C)c(CN2CCCCC2)cc1=O | 8.28% | –
30 | CCCn1c(=N)n(CC(O)COc2ccccc2OC)c2ccccc21 (stereo unspecified) | 13.5% | –
31 | COc1ccc(-c2cc3nc(C)c(CCC(=O)NC(C)CCc4ccco4)c(C)n3n2)c(OC)c1 (stereo unspecified) | – | 17.8 µM (active)
32 | CC(=O)NNC(=O)c1csc(Cc2c(Cl)sc3ccc(Cl)cc23)n1 | 2.99% | –
33 | CCCSc1nc2sc3c(c2c(=O)n1-c1cccc(Br)c1)CC(C)(C)OC3 | 5.65% | –
34 | Cn1c(=O)c2c(ncn2CC(=O)Nc2cccc(C(F)(F)F)c2)n(C)c1=O | 20.5% | –
35 | Cc1ccc(S(=O)(=O)c2nc(-c3ccco3)oc2SCC(=O)Nc2ccc(F)cc2)cc1 | 25% | –
36 | CC(C)NC(=O)c1ccc(Sc2ccccc2)c([N+](=O)[O-])c1 | -0.383% | –
37 | CC1Cc2cc(S(=O)(=O)CCC(=O)NCc3ccc(Cl)cc3)ccc2N1C(=O)C1CC1 (stereo unspecified) | 3.43% | –
38 | O=C(CO/N=C/c1ccccc1O)NNC(=O)c1ccccc1Cl | – | 3.16 µM (active)
39 | CCC(C(=O)Nc1cccc(-c2nc3cccnc3s2)c1C)c1ccccc1 (stereo unspecified) | -2.05% | –
40 | CCn1nccc1C(=O)Nc1ccc(Cl)c(Cl)c1 | – | 17.8 µM (active)
41 | Cc1nc2ccccc2c(-c2ccccc2)c1C(=O)c1ccccc1 | – | 22.4 µM (active)
42 | COc1cc(NC(=O)CSc2ccc(-c3cccnc3)nn2)cc(OC)c1 | -17.4% | –
43 | O=C(CCSc1ccccc1)N1CCN(c2ccccc2F)CC1 | -9.85% [at 9.22 µM] | –
44 | COc1cc(NC(=O)c2noc3c2CSc2ccccc2-3)cc(OC)c1OC | -10.4% | –
45 | Cc1ccc(NC(=O)Cc2ccc(NC(=O)N3CCCCc4ccccc43)cc2)cc1 | 16.1% | –
46 | CC(=O)c1ccc(NC(c2ccc(F)cc2)c2nnc(-c3ccccc3)o2)cc1 (stereo unspecified) | 1.24% | –
47 | CCOc1ccccc1NC(=O)CN1CCN(S(=O)(=O)c2ccc(Br)cc2)CC1 | 0% [at 9.22 µM] | –
48 | CCOC(=O)c1ccc(NC(=O)Cn2c(=O)cc(C)c3c(C)nn(-c4cccc(F)c4)c32)cc1 | -3.59% | –

Row | Compound | growth rescue (activation) | Potency
49 | Cc1ccc(-n2c(SCC(=O)Nc3cccc(F)c3)nc3c(oc4ccccc43)c2=O)cc1C | 6.78% | –
50 | COc1ccc(CCNc2nc(-c3ccc(F)cc3)cc(C(F)(F)F)n2)cc1OC | -15.4% | –
51 | O=C(c1ccco1)N1CCN=C1SCc1cccc(Cl)c1 | 4.84% | –
52 | COc1ccc(OC)c(C(=O)c2ccc(Cl)cc2)c1 | – | 12.6 µM (active)
53 | CCOC(=O)c1ccc(NC(=O)c2c(NCc3cccs3)sc3c2CCCC3)cc1 | 29.4% | –
54 | CCn1c(=S)[nH]c2sc3c(c2c1=O)CCCCC3 | 7.77% | –
55 | CC(C)c1ccc(Nc2nnc(SCC(=O)c3nnc(-c4ccccc4)o3)s2)cc1 | – | 20 µM (active)
56 | COC(=O)c1sc(N)c(C(=O)OC)c1COC(=O)CNS(=O)(=O)c1ccc(C)cc1 | 17.9% | –
57 | CC(=O)c1ccc(NC(=O)CCc2nc(-c3ccc(C)cc3)no2)cc1 | 14.4% | –
58 | Cc1nn(C(C)C(=O)NCCc2ccccc2)c(=O)c2c1sc1ccccc12 (stereo unspecified) | 7.28% | –
59 | CC(C)CC1C(=O)N(Cc2cn(Cc3ccco3)nn2)CCS(=O)(=O)N1Cc1ccc(-c2ccc(Cl)c(Cl)c2)cc1 (stereo unspecified) | 15.1% | –
60 | CC(C)c1ccc(NS(=O)(=O)c2cn(C)c(=O)n(C)c2=O)cc1 | – | 20 µM (active)
61 | O=C(Cn1c(=O)n(Cc2cccs2)c(=O)c2cccnc21)Nc1ccc(F)cc1 | -9.45% | –
62 | CCc1cnc2c(c1SCC(=O)c1ccccc1)c(=O)n(C)c(=O)n2C | 16.8% | –
63 | Cc1ccc(-c2nc3c(Cl)cc(C(F)(F)F)cn3c2Cc2cccc(Cl)c2)cc1 | 28.6% | –
64 | CC1CCC(N2CC(=O)N(CCC3=CCCCC3)C(c3ccc(F)cc3)C2=O)CC1 (stereo unspecified) | -22.5% | –
65 | COc1ccc(-c2ccc(C(=O)NC(C)C)c3occc23)c(C)c1 | – | 28.2 µM (active)
66 | CCC(=O)N1CCc2cc(Br)cc(S(=O)(=O)CCC(=O)NCCc3ccc(OC)c(OC)c3)c21 | -3.94% | –
67 | CCOC(=O)C1CCN(c2ncnc3c2c(-c2ccccc2)cn3-c2cccc(C)c2)CC1 | 14.6% | –
68 | CN(C(=O)CSc1nnc(NC(=O)Nc2ccccc2)s1)c1ccccc1 | 22.1% | –
69 | COc1cc(OC)cc(C(=O)NNC(=O)CNC(=O)c2ccc(Br)o2)c1 | -3.31% | –
70 | CCOC(=O)C1=C(CC)OC(N)=C(C#N)C1c1ccc(F)cc1F (stereo unspecified) | -18.5% | –
71 | COc1ccc(C(=O)NCC(c2ccc(N(C)C)cc2)N2CCc3ccccc32)c(OC)c1 (stereo unspecified) | 7.72% | –
72 | Cc1cc2n(n1)C(c1cc(C(C)(C)C)c(O)cc1O)Nc1ccccc1-2 (stereo unspecified) | 0% | –

Row | Compound | growth rescue (activation) | Potency
73 | Cc1ccc(CNC(=O)CCC(=O)N2CC(C)Sc3ccccc32)cc1 (stereo unspecified) | 21.1% | –
74 | COc1cccc(C(=O)Nc2c3c(nn2-c2cccc(C)c2C)CS(=O)(=O)C3)c1OC | -20.6% | –
75 | CCOc1cccc2cc(-c3cn4c(n3)sc3cc(C)ccc34)c(=O)oc12 | 6.67% | –
76 | COc1ccccc1CNCc1ccc(C(=O)O)s1 | 16.3% | –
77 | CCOc1cccc(CC(=O)N2CCc3c([nH]c4ccccc34)C2c2ccc(OC)cc2)c1OCC (stereo unspecified) | -0.232% | –
78 | O=C(CC(NCc1cccnc1)C(=O)O)Nc1ccc(O)cc1 (stereo unspecified) | 0.784% | –
79 | O=C(O)c1ccc(NS(=O)(=O)c2cccc3nsnc23)cc1 | -12.3% | –
80 | COC(=O)C1NN=C(C(=O)c2ccc(Br)cc2)C1c1cccc(Br)c1 (stereo unspecified) | – | 25.1 µM (active)
81 | Cc1ccc(-n2ncc3c(=O)n(Cc4cccc(C(F)(F)F)c4)cnc32)cc1C | 22.9% | –
82 | Cc1ccc(NC(=O)Cn2nnc3sc4c(c3c2=O)CCC(C)C4)cc1 (stereo unspecified) | 0% | –
83 | Nc1ncc(S(=O)(=O)Nc2ccc(OC(F)(F)F)cc2)cn1 | 20.6% | –
84 | CCOc1ccc(CCNC(=O)c2csc3c2CCCCC3)cc1 | 9.4% | –
85 | CC1=C(c2ccc(C)cc2)S(=O)(=O)NC1=NCCCN1CCN(c2cc(C)ccc2C)CC1 | 14.6% | –
86 | O=C(N/N=C/c1cccc(OCc2ccccc2)c1)c1ccc(Br)o1 | – | 11.2 µM (active)
87 | CC1Cc2ccccc2N1C(=O)CSc1nc2ccccc2o1 (stereo unspecified) | – | 12.6 µM (active)
88 | CCCCOC(=O)/C(C#N)=C/c1ccc(-c2cccc(C(F)(F)F)c2)o1 | 24.7% | –
89 | COC(=O)c1ccc(Sc2ccc(F)cc2)c(N)c1 | 3.11% | –
90 | COc1ccc(Cl)cc1C(=O)OCC(=O)NCc1cccs1 | -0.926% | –
91 | CC(CNC(=O)c1nnc(Cc2cccc(F)c2)o1)c1ccccc1 (stereo unspecified) | – | 15.8 µM (active)
92 | Cc1ccc(C(=O)COC(=O)CCCC(=O)NC2CCCCC2)cc1[N+](=O)[O-] | 5.33% | –
93 | CCOC(=O)c1cnc(SCC(=O)Nc2ccccc2C(=O)OC)nc1N | – | 22.4 µM (active)
94 | CN1CCN(Cc2c(C(=O)N3CCc4ccccc4C3)nc3ccc(Cl)cn23)CC1 | 5.77% | –
95 | Cc1cc(C)nc(-n2ncc3c2CC(c2ccc(C(C)C)cc2)CC3=O)n1 (stereo unspecified) | – | 28.2 µM (active)
96 | Cc1ccc(NC(=O)CSc2nc3c([nH]c4ccccc43)c(=O)n2-c2ccccc2)c(C)c1 | 5.4% | –
